From PubChem BioAssay
TTR transcr act: TTR transcription activators in neuroblastoma reporter cells, primary screen, cell-based, luminescence, SH-SY5Y, TTR promoter Gaussia luciferase; 100% = recombinant luciferase protein wells; activation, % at 16.7 µM; actives 1.3% (n = 92,000); AID 1117267, 2014;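 active means activation above the mean of all tested compounds plus 3 SD, cut at about 9.5% in these data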;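 further: cells exposed to compounds for one day before reading; 0% = median of all test compound wells on the plate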
TTR inh HuH7: TTR promoter reporter inhibitors in hepatoma cells, counter-screen for TTR transcription activator project, cell-based, luminescence, HuH7 hepatoma. shares compounds with TTR transcr act. HuH7 TTR promoter-Gaussia luciferase reporter. inhibition, % at 16.7 µM. AID 1117279, 2014. actives 4% (n = 1,100);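 active means average inhibition above the solvent-only control wells' mean plus 3 SD, cut at about 15% in these data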;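 further: 0% = cells with DMSO only and 100% = cells with inhibitor control FD; inhibitors lower well luminescence so higher value means more inhibition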
TTR up confirm: TTR transcription activators, retest, confirmation, cell-based, luminescence, SH-SY5Y, triplicate; 1,100 tested, under 10 active; SHSY5Y TTR promoter Gaussia luciferase; 100% = purified Lucia enzyme wells, no cells; activation, % at 16.7 µM; shares compounds with TTR transcr act;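 active means mean activation above a set limit taken from the earlier primary screen, cut at about 11% in these data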;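 further: 0% = DMSO-treated cells and 100% = recombinant Lucia luciferase without cells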
Starred values were filed as active, the others as inactive. The full list was thinned out, with hits kept by preference.

SMILES | TTR transcr act | others
CN(C)c1ccc(-c2csc(C(C)(O)c3cccc(F)c3)n2)cc1 (configuration not stated) | -3.6
Cc1cccc(C(=O)Nc2c(C(=O)N(C)C)cnn2-c2ccccc2)c1 | 10.7* | TTR inh HuH7=-12.8;TTR up confirm=-0.6
COc1ccc(OC)c(CN2CCC(CNC(=O)Nc3cccc(Cl)c3)CC2)c1 | 0.2
COc1cc(C)c(Cl)cc1S(=O)(=O)NCCN1CCOCC1 | 1.8
O=C(Nc1ccc(F)cc1)C1CCN(C(=O)NCc2ccccc2)CC1 | 2.0
COc1cc(-c2noc(C)c2/C=C/c2ccc(N)cc2)cc(OC)c1OC | 2.0
COc1ccc(-c2cn(-c3ccc(Cl)cc3)c3[n+]2CCCCC3)cc1 | 11.9* | TTR inh HuH7=0.1;TTR up confirm=0.6
CN(CC(=O)N1CCCCCC1)S(=O)(=O)c1ccc(Br)s1 | -1.5
Cc1ccc(NC(=O)c2ncn(CCCNCCCN3CCCC3=O)n2)cc1C | -0.5
Cc1ccc(/C=N/NC(=O)c2csc(C)c2)o1 | 23.0* | TTR inh HuH7=16.4*;TTR up confirm=-1.6
COc1ccccc1NC(=O)c1ccc2c(c1)C(=O)N(c1ccccc1OC)C2=O | -1.3
CC(Oc1ccccc1)c1ccnn1S(C)(=O)=O (configuration not stated) | -1.3
COc1ccc2c(c1)CC(C1(O)C(=O)Nc3ccccc31)C2=O (configuration not stated) | 1.6
COc1ccc([C@H]2N[C@]3(CCCN(Cc4ccc(Br)cc4)C3=O)[C@H]3C(=O)N(Cc4ccccc4)C(=O)[C@@H]23)cc1 | -0.2
CCCCn1c(SCC(=O)N2CCc3ccccc32)nnc1-c1ccncc1 | 16.7* | TTR inh HuH7=-9.9;TTR up confirm=-0.8
O=C(c1ccccc1)N1CCN(C(=S)NCc2ccco2)CC1 | -0.7
Cc1cc(C)c(NC(=O)CSCc2nc3sc(C)c(C)c3c(=O)[nH]2)c(Cl)c1 | 0.5
Cc1ccc(C(=O)Nc2ccc(OCc3ccccc3)cc2)s1 | 0.3
CC1CCCC(C)N1C(=O)COC(=O)c1ccc[nH]c1=O (configuration not stated) | -2.1
COc1ccccc1NC(=O)CSc1nc(=O)n2cc(C)ccc2n1 | 11.7* | TTR inh HuH7=-14.8;TTR up confirm=2.0
CCn1c(=O)c([N+](=O)[O-])c(NCCc2ccc(OC)c(OC)c2)c2ccccc21 | -1.5
CC(C)[C@H](NC(=O)N1CC(=O)Nc2ccccc21)C(=O)N[C@@H](Cc1ccccc1)C(=O)O | 2.0
Cc1ccc2nc(SCC(=O)Nc3ccc(C)c(Cl)c3)nc(=O)n2c1 | 1.1
CCOC(=O)c1ccc(Nc2ccc(C(C)=O)cc2)cc1 | -4.3
COc1ccc(NC(=O)c2sccc2C)c([N+](=O)[O-])c1 | 3.7
SMILES | TTR transcr act | others
CCOc1ccc(NC(=O)C(NC(=O)C2CCC(C)CC2)C(C)C)cc1 (configuration not stated) | 0.7
Cc1ccc(C(=O)OCC(=O)NCc2cccs2)cc1 | 11.2* | TTR inh HuH7=-5.9;TTR up confirm=0.2
O=c1cc(O)c2ccccc2n1Cc1ccccc1 | 0.7
O=C(COC(=O)c1ccccc1OCc1ccccc1Cl)NCC1CCCO1 (configuration not stated) | -1.6
O=C(CSCc1ccc(C(=O)O)cc1)Nc1ccc2ccccc2c1 | 0.8
O=[N+]([O-])c1ccc2nc(SCc3cn4cc(Cl)ccc4n3)[nH]c2c1 | 1.5
FC(F)(F)c1cc(Cl)c2nc(-c3ccccc3)c(Cc3cccc(Cl)c3)n2c1 | -0.3
O=C(NC(=S)N1CCN(c2ccc(F)cc2)CC1)C12CC3CC(CC(C3)C1)C2 | 18.1* | TTR inh HuH7=6.3;TTR up confirm=5.4
O=C(COc1cccc(Cl)c1Cl)Nc1ccc2c(c1)CCC2 | 0.8
CCC(=O)N(c1nnc(SCC(=O)NN2C(=O)NC3(CCC(C)CC3)C2=O)s1)C1CC1 (configuration not stated) | 0.0
Cc1cc(C)cc(NC(=O)COC(=O)c2ccc3c(c2)OCCO3)c1 | 5.2
Cc1nc(SCC(=O)NC(C)(C)C)c2c(-c3cccs3)csc2n1 | 13.6* | TTR inh HuH7=-16.2;TTR up confirm=-0.1
CSc1ccccc1NC(=O)CN(C)Cc1cc(=O)n2ccsc2n1 | 0.0
CCC(CC)C(=O)Nc1cc(=O)n(C)c(=O)n1C | -0.8
CC(=O)N1CC2(C)CN(C(C)=O)CC(C)(C1)C2O (configuration not stated) | -1.4
COC(=O)COc1cccc(-n2cnnn2)c1 | 11.2* | TTR inh HuH7=-9.1;TTR up confirm=0.8
CCOc1ccc(C/C(N)=N/n2cnnc2)cc1 | 3.0
Clc1ccc(-c2cn(-c3ccc(Cl)cc3)c3[n+]2CCCCC3)cc1 | -2.1
O=C(c1ccc(COCC(F)(F)F)o1)N1CCCCCC1 | -0.7
Cc1ccc(N(CC(=O)NCc2ccc(F)cc2)C(=O)c2csnn2)cc1C | 11.1* | TTR inh HuH7=-16.5;TTR up confirm=-0.5
Cc1ccn2c(=O)nc(SCC(=O)N3CCCCCC3)nc2c1 | -2.0
Cn1c(NC(=O)c2ccc(C(C)(C)C)cc2)cc(=O)n(C)c1=O | -0.4
CN(C)C(CNC(=O)Cc1cccc(C(F)(F)F)c1)c1ccccc1 (configuration not stated) | 14.8* | TTR inh HuH7=-11.8;TTR up confirm=0.4
CCOc1ccccc1NC(=O)CSc1nnnn1-c1ccccc1 | 0.3
Cc1noc(C)c1COc1cccc(C(=O)OCCOc2ccc(F)cc2)c1 | 11.5* | TTR inh HuH7=-7.5;TTR up confirm=0.6
SMILES | TTR transcr act | others
CCn1c(C(O)c2cccc(OC)c2OC)nc2ccccc21 (configuration not stated) | 5.8
CN(C(=O)c1cccc(NC(=O)Cc2ccc(NC(=O)C3CCN(C(=O)C4CCCC4)CC3)cc2)c1)C1CCCCC1 | -2.9
COc1ccc2cc(Br)ccc2c1CC(=O)NCC1CCCO1 (configuration not stated) | 2.6
O=C(O)CNS(=O)(=O)c1cccc(Cl)c1 | 14.6* | TTR inh HuH7=-11.3;TTR up confirm=4.2
O=C(NNC(=O)c1cccc(O)c1)Nc1ccc([N+](=O)[O-])cc1 | -0.4
CC(C)c1cc(-c2cc(-c3ccc(Cl)cc3)on2)nc(NC2CCCC2)n1 | 0.2
COc1cc(C(=O)Nc2cccc(-n3cnnn3)c2)cc(OC)c1OC | -0.8
CC1(C)Cc2c(sc3nnn(CC(=O)Nc4ccccc4)c(=O)c23)CO1 | 3.7
CC(=O)CC(=O)Nc1ccc2ccccc2c1 | -0.6
COc1ccccc1N1CCN(CC(=O)N2N=CCC2c2ccccc2)CC1 (configuration not stated) | -4.4
COc1ccc(S(=O)(=O)N2CCOC2CNC(=O)C(=O)NCc2ccccc2OC)cc1 (configuration not stated) | -1.3
O=S(=O)(c1cccs1)N1CCN(c2ccccc2F)CC1 | -1.0
COc1ccc(C(=O)N2CCC(C(=O)NC3CC3)CC2)cc1 | 0.2
CC(NC(=O)CSc1cccc(C(F)(F)F)c1)c1ccccc1 (configuration not stated) | -0.9
